According to PubChem BioAssay (NCI):
The panel holds about 79,000 compounds, 15% with a hit somewhere; the sample as a whole holds those more often. Values without a mark were called inactive. Activity calls are given as the source filed them. Cut-off read from the data, not from the text of the source: active = growth inhibition above about 70%; inactive = the rest.

Tests used:
[1] = NCI Yeast Anticancer Drug Screen. Data for the rad52 strain (AID 147);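 note: 0% = growth of vehicle-treated control cultures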; conditions: S. cerevisiae rad52 mutant growth inhibition, hits give high values
Method in brief: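 Read-out: growth inhibition versus vehicle-treated controls. Cells were a DNA repair-deficient yeast strain treated with compounds.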

[2] = NCI Yeast Anticancer Drug Screen. Data for the wt1 strain (AID 149);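 note: 0% = growth of vehicle-treated wt1 cultures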; conditions: S. cerevisiae wt1 strain (SPY 50644) growth inhibition, hits give high values
Method in brief: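 Vehicle-normalised growth inhibition; strain wt1; compound exposure.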

[3] = NCI Yeast Anticancer Drug Screen. Data for the mgt1 strain (AID 153); conditions: S. cerevisiae mgt1 mutant growth inhibition, hits give high values
Method in brief: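 mgt1 yeast grown with test compound; read-out is growth inhibition versus vehicle-treated cultures.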

[4] = NCI Yeast Anticancer Drug Screen. Data for the rad50 strain (AID 155);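 note: 0% = growth of vehicle-only cultures of the same strain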; conditions: S. cerevisiae rad50 strain growth inhibition, hits give high values
Method in brief: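 A DNA repair-deficient yeast mutant serves as the test organism; compound-induced growth inhibition is calculated against vehicle-treated cells.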

[5] = NCI Yeast Anticancer Drug Screen. Data for the mec2-1 strain (AID 157); conditions: S. cerevisiae mec2-1 strain, hits give high values
Method in brief: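 Yeast mec2-1 mutant treated with compound. Readout: growth inhibition vs vehicle controls.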

[6] = NCI Yeast Anticancer Drug Screen. Data for the rad14 strain (AID 159);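 note: 0% = growth of vehicle-treated control cultures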; conditions: S. cerevisiae rad14 strain growth inhibition, hits give high values
Method in brief: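 Vehicle-treated cultures served as the baseline for growth inhibition of a DNA repair-mutant yeast strain exposed to each compound.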

[7] = NCI Yeast Anticancer Drug Screen. Data for the sgs1 mgt1 strain (AID 161);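 note: 0% = growth of cultures given vehicle only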; conditions: S. cerevisiae sgs1 mgt1 strain, hits give high values
Method in brief: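 Read-out: growth inhibition vs vehicle controls. Cells: mutant yeast strain deficient in DNA damage repair.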

[8] = NCI Yeast Anticancer Drug Screen. Data for the CLN2oe strain (AID 163);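 note: 0% = growth of vehicle-only control cultures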; conditions: S. cerevisiae CLN2oe strain, hits give high values
Method in brief: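 Read-out: yeast growth inhibition, expressed relative to vehicle-only controls. The strain bears an engineered cell-cycle alteration.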

[9] = NCI Yeast Anticancer Drug Screen. Data for the cln2 rad14 strain (AID 165);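 note: 0% = growth equal to vehicle treated cultures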; conditions: S. cerevisiae cln2 rad14 strain, hits give high values
Method in brief: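 cln2 rad14 yeast strain; compound exposure; growth inhibition read vs vehicle controls.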

[10] = NCI Yeast Anticancer Drug Screen. Data for the bub3 strain (AID 167); conditions: S. cerevisiae bub3 mutant strain, hits give high values
Method in brief: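 Inhibition values come from growth of compound-treated mutant yeast normalised to vehicle-treated controls.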

[11] = NCI Yeast Anticancer Drug Screen. Data for the wt2 strain (AID 169);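 note: 0% = growth of vehicle-treated yeast cultures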; conditions: S. cerevisiae wt2 strain growth inhibition, hits give high values
Method in brief: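 Read-out: growth inhibition versus vehicle-treated control cultures after compound exposure of the yeast strain.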

[12] = NCI Yeast Anticancer Drug Screen. Data for the mlh1 strain (AID 171);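 note: 0% = growth of vehicle-treated control cultures of the same strain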; conditions: S. cerevisiae mlh1 strain growth inhibition, hits give high values
Method in brief: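 Read-out: growth inhibition versus vehicle controls. Strain: engineered yeast with a defined DNA repair or cell cycle defect, compound-treated.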

[13] = NCI Yeast Anticancer Drug Screen. Data for the sgs1 strain (AID 173);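 note: 0% = growth of vehicle-only control cultures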; conditions: S. cerevisiae sgs1 mutant, hits give high values
Method in brief: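 Read-out: yeast growth inhibition relative to vehicle controls, following compound exposure of a strain with a defined DNA repair/cell cycle alteration.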

[14] = NCI Yeast Anticancer Drug Screen. Data for the mlh1 rad18 strain (AID 175); conditions: S. cerevisiae mlh1 rad18 strain growth inhibition, hits give high values
Method in brief: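 Yeast w/ defined DNA-repair lesions; compound exposure; growth vs vehicle controls → % inhibition.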

[15] = NCI Yeast Anticancer Drug Screen. Data for the rad18 strain (AID 177); conditions: S. cerevisiae rad18 mutant growth inhibition, hits give high values
Method in brief: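 Readout: growth inhibition vs vehicle controls. Cells: genetically altered yeast strain, DNA repair defect.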

[16] = at 5.0 µM (retest, dose inferred, filed as 0.5)
[17] = at 50.0 µM (retest, dose inferred, filed as 5.0)

`[N-]=[N+]=C1C(Cl)=C(Cl)C(Cl)=C1Cl` gave a growth inhibition ([1]; at 1.2 µM) of -1%, a growth inhibition ([1]; at 3.7 µM) of 17% and a growth inhibition ([1]; at 11.0 µM) of 63%. For the same molecule, the growth inhibition ([1]; at 33.0 µM) was 99% (active), the growth inhibition ([1]; at 100.0 µM) was 99% (active) and the growth inhibition ([2]; at 1.2 µM) was -3%. For the same molecule, the growth inhibition ([2]; at 3.7 µM) was -2%, the growth inhibition ([2]; at 11.0 µM) was 44% and the growth inhibition ([2]; at 33.0 µM) was 97% (active). The growth inhibition ([2]; at 100.0 µM) was 99% (active), the growth inhibition ([3]; at 1.2 µM) was -1% and the growth inhibition ([3]; at 3.7 µM) was -1%. The growth inhibition ([3]; at 11.0 µM) was 46%, the growth inhibition ([3]; at 33.0 µM) was 95% (active) and the growth inhibition ([3]; at 100.0 µM) was 99% (active). The growth inhibition ([4]; at 1.2 µM) was 6%, the growth inhibition ([4]; at 3.7 µM) was 8% and the growth inhibition [4, 16] was 62%. The growth inhibition ([4]; at 11.0 µM) was 65%, the growth inhibition ([4]; at 33.0 µM) was 99% (active) and the growth inhibition [4, 17] was 96% (active). For the same molecule, the growth inhibition ([4]; at 50.0 µM) was 99% (active), the growth inhibition ([4]; at 100.0 µM) was 99% (active) and the growth inhibition ([5]; at 1.2 µM) was 1%. For the same molecule, the growth inhibition ([5]; at 3.7 µM) was 2%, the growth inhibition [5, 16] was 15% and the growth inhibition ([5]; at 11.0 µM) was 59%. For the same molecule, the growth inhibition ([5]; at 33.0 µM) was 99% (active), the growth inhibition [5, 17] was 98% (active) and the growth inhibition ([5]; at 50.0 µM) was 99.5% (active). The growth inhibition ([5]; at 100.0 µM) was 99% (active), the growth inhibition ([6]; at 1.2 µM) was 1% and the growth inhibition ([6]; at 3.7 µM) was 5%. For the same molecule, the growth inhibition ([6]; at 11.0 µM) was 44%, the growth inhibition ([6]; at 33.0 µM) was 99% (active) and the growth inhibition ([6]; at 100.0 µM) was 99% (active). The growth inhibition [7, 16] was 20%, the growth inhibition [7, 17] was 95% (active) and the growth inhibition ([7]; at 50.0 µM) was 99.2% (active). The growth inhibition ([8]; at 1.2 µM) was -2%, the growth inhibition ([8]; at 3.7 µM) was 2% and the growth inhibition ([8]; at 11.0 µM) was 50%. For the same molecule, the growth inhibition ([8]; at 33.0 µM) was 99% (active), the growth inhibition ([8]; at 100.0 µM) was 99% (active) and the growth inhibition [9, 16] was -6%. The growth inhibition [9, 17] was 97% (active), the growth inhibition ([9]; at 50.0 µM) was 98.8% (active) and the growth inhibition ([10]; at 1.2 µM) was -8%. For the same molecule, the growth inhibition ([10]; at 3.7 µM) was 1%, the growth inhibition [10, 16] was 11% and the growth inhibition ([10]; at 11.0 µM) was 62%. The growth inhibition ([10]; at 33.0 µM) was 98% (active), the growth inhibition [10, 17] was 97% (active) and the growth inhibition ([10]; at 50.0 µM) was 99% (active). The growth inhibition ([10]; at 100.0 µM) was 99% (active), the growth inhibition ([11]; at 1.2 µM) was 0% and the growth inhibition ([11]; at 3.7 µM) was 0%. For the same molecule, the growth inhibition ([11]; at 11.0 µM) was 48%, the growth inhibition ([11]; at 33.0 µM) was 99% (active) and the growth inhibition ([11]; at 100.0 µM) was 99% (active). It also gave a growth inhibition ([12]; at 1.2 µM) of 6%, a growth inhibition ([12]; at 3.7 µM) of -1% and a growth inhibition ([12]; at 11.0 µM) of 48%. The growth inhibition ([12]; at 33.0 µM) was 99% (active), the growth inhibition ([12]; at 100.0 µM) was 99% (active) and the growth inhibition ([13]; at 1.2 µM) was -1%. The growth inhibition ([13]; at 3.7 µM) was 19%, the growth inhibition ([13]; at 11.0 µM) was 64% and the growth inhibition ([13]; at 33.0 µM) was 99% (active). For the same molecule, the growth inhibition ([13]; at 100.0 µM) was 99% (active), the growth inhibition [14, 16] was 33% and the growth inhibition [14, 17] was 97% (active). For the same molecule, the growth inhibition ([14]; at 50.0 µM) was 99.1% (active), the growth inhibition ([15]; at 1.2 µM) was 3% and the growth inhibition ([15]; at 3.7 µM) was 13%. For the same molecule, the growth inhibition ([15]; at 11.0 µM) was 62%, the growth inhibition ([15]; at 33.0 µM) was 98% (active) and the growth inhibition ([15]; at 100.0 µM) was 99% (active).

Work on `CCCCCCCCCCCCCCCCP(=O)(O)OCC(N)C(=O)O` (stereo unspecified) yielded a growth inhibition ([1]; at 1.2 µM) of -5%, a growth inhibition ([1]; at 3.7 µM) of -40% and a growth inhibition ([1]; at 11.0 µM) of -38%. For the same molecule, the growth inhibition ([1]; at 33.0 µM) was -15%, the growth inhibition ([1]; at 100.0 µM) was 95% (active) and the growth inhibition ([3]; at 1.2 µM) was 15%. It also gave a growth inhibition ([3]; at 3.7 µM) of 21%, a growth inhibition ([3]; at 11.0 µM) of 7% and a growth inhibition ([3]; at 33.0 µM) of 43%. The growth inhibition ([3]; at 100.0 µM) was 97% (active), the growth inhibition ([4]; at 1.2 µM) was -14% and the growth inhibition ([4]; at 3.7 µM) was -14%. For the same molecule, the growth inhibition [4, 16] was -19%, the growth inhibition ([4]; at 11.0 µM) was -39% and the growth inhibition ([4]; at 33.0 µM) was 6%. The growth inhibition [4, 17] was 46%, the growth inhibition ([4]; at 50.0 µM) was 66.9% and the growth inhibition ([4]; at 100.0 µM) was 96% (active). It also gave a growth inhibition ([5]; at 1.2 µM) of -22%, a growth inhibition ([5]; at 3.7 µM) of -24% and a growth inhibition [5, 16] of -11%. For the same molecule, the growth inhibition ([5]; at 11.0 µM) was -25%, the growth inhibition ([5]; at 33.0 µM) was -20% and the growth inhibition [5, 17] was 3%. The growth inhibition ([5]; at 50.0 µM) was 58.8%, the growth inhibition ([5]; at 100.0 µM) was 96% (active) and the growth inhibition ([6]; at 1.2 µM) was -67%. The growth inhibition ([6]; at 3.7 µM) was -61%, the growth inhibition ([6]; at 11.0 µM) was -55% and the growth inhibition ([6]; at 33.0 µM) was -47%. For the same molecule, the growth inhibition ([6]; at 100.0 µM) was 93% (active), the growth inhibition [7, 16] was -11% and the growth inhibition [7, 17] was 39%. For the same molecule, the growth inhibition ([7]; at 50.0 µM) was 93.5% (active), the growth inhibition ([8]; at 1.2 µM) was 1% and the growth inhibition ([8]; at 3.7 µM) was -3%. For the same molecule, the growth inhibition ([8]; at 11.0 µM) was 0%, the growth inhibition ([8]; at 33.0 µM) was -6% and the growth inhibition ([8]; at 100.0 µM) was -8%. For the same molecule, the growth inhibition [9, 16] was 23%, the growth inhibition [9, 17] was 7% and the growth inhibition ([9]; at 50.0 µM) was 60.9%. For the same molecule, the growth inhibition ([10]; at 1.2 µM) was -1%, the growth inhibition ([10]; at 3.7 µM) was 1% and the growth inhibition [10, 16] was -9%. For the same molecule, the growth inhibition ([10]; at 11.0 µM) was 0%, the growth inhibition ([10]; at 33.0 µM) was -1% and the growth inhibition [10, 17] was -8%. It also gave a growth inhibition ([10]; at 50.0 µM) of 60.1%, a growth inhibition ([10]; at 100.0 µM) of -13% and a growth inhibition ([11]; at 1.2 µM) of -1%. For the same molecule, the growth inhibition ([11]; at 3.7 µM) was -2%, the growth inhibition ([11]; at 11.0 µM) was -4% and the growth inhibition ([11]; at 33.0 µM) was -2%. It also gave a growth inhibition ([11]; at 100.0 µM) of -3%, a growth inhibition ([12]; at 1.2 µM) of -18% and a growth inhibition ([12]; at 3.7 µM) of -26%. For the same molecule, the growth inhibition ([12]; at 11.0 µM) was -53%, the growth inhibition ([12]; at 33.0 µM) was 20% and the growth inhibition ([12]; at 100.0 µM) was 96% (active). It also gave a growth inhibition ([13]; at 1.2 µM) of -31%, a growth inhibition ([13]; at 3.7 µM) of -58% and a growth inhibition ([13]; at 11.0 µM) of -44%. For the same molecule, the growth inhibition ([13]; at 33.0 µM) was 18%, the growth inhibition ([13]; at 100.0 µM) was 95% (active) and the growth inhibition [14, 16] was -34%. The growth inhibition [14, 17] was 29%, the growth inhibition ([14]; at 50.0 µM) was 73.9% (active) and the growth inhibition ([15]; at 1.2 µM) was -3%. It also gave a growth inhibition ([15]; at 3.7 µM) of -8%, a growth inhibition ([15]; at 11.0 µM) of -10% and a growth inhibition ([15]; at 33.0 µM) of 14%. For the same molecule, the growth inhibition ([15]; at 100.0 µM) was 97% (active).
